# VCAM1 TNFa inh – inhibitors of TNFa-induced VCAM1 expression, primary screen, imaging, HUVEC, TNFa stimulus, immunofluorescence; HUVEC TNFa-induced VCAM-1 immunofluorescence, high-content imaging; inhibition, % at 2 µM; 0.48% of 95,000 active; AID 802, 2007;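 active = inhibition above the batch mean plus 3 SD, with images confirmed as a hit by eye, cut at about 37% in these data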
# HUVEC tox TNFa – cytotoxicity in TNFa-stimulated HUVEC, primary screen, cytotoxicity control for VCAM1 expression modulator project, imaging, Hoechst nuclei count | cell count reduction, % at 2 µM | HUVEC TNFalpha-stimulated, Hoechst cell count | 0.17% of 93,000 active;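 active = cell count reduction exceeding the screen mean by over 5 SD, scaled to untreated wells per plate, cut at about 78% in these data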;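 also: cells counted after 24 h of TNF alpha exposure following the 1 h pretreatment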
# cytoskel mod – modifiers of F-actin cytoskeleton organization, primary screen, imaging, HUVEC, phalloidin staining, high-content imaging; HUVEC TNFa F-actin phalloidin imaging; inhibition, % at 2 µM; 0.18% of 91,000 active;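 active = inhibition above the batch mean plus 3 SD and confirmed as a hit by visual image inspection, cut at about 30% in these data, passing the limit was not always enough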
# E-sel TNF inh – E-selectin induction blockers in HUVEC – imaging, immunofluorescence, high content, primary screen; HUVEC TNFa-induced E-selectin immunofluorescence; inhibition, % at 2 µM; 0.71% of 120,000 active;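 active = inhibition above the batch mean plus 3 SD, and confirmed as a hit on visual image review, cut at about 43% in these data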
# Hits are given with their value; – = inactive; · = no result given. Rows were chosen to be rich in hits. Some 1.1% of all compounds tested hit in one or more screens of this group.
SMILES,VCAM1 TNFa inh,HUVEC tox TNFa,cytoskel mod,E-sel TNF inh
Cc1ccc(NC2=NCC(=O)N2C2CCCC2)c(C)c1,–,–,–,–
C/C(=N\Nc1cc(-c2ccccc2)nc(-c2ccccc2)n1)c1ccc(O)c(C)c1,·,·,·,80
CN(c1ccccc1)S(=O)(=O)c1ccc(NC(=S)NC(=O)C2CC2)cc1,·,·,·,–
Cn1nc(C(=O)NCC2CCCO2)c2ccccc2c1=O (stereo unspecified),95,84,–,–
CCCCNC(=O)C1CCCN(S(=O)(=O)c2ccc(-n3cnnn3)cc2)C1 (stereo unspecified),–,–,–,–
Cc1ccc(NC(=O)c2oc3c(c2C)C(=O)CC(C)(C)C3)cc1,97,–,–,–
CCCn1c(SCC(=O)NCc2ccco2)nnc1C(C)C,84,82,–,–
c1nc(NCCN2CCOCC2)c2c3c(sc2n1)CCCCC3,–,–,–,·
Cc1ccc(C(c2sc3nc(C)nn3c2O)N2CC(C)OC(C)C2)cc1 (stereo unspecified),–,–,–,–
COc1ccc(C(c2nnnn2Cc2ccccc2)N2CCN(c3nc4ccccc4s3)CC2)cc1 (stereo unspecified),·,·,·,69
NC(=O)C1CCCN(C(=S)Nc2cccc3ccccc23)C1 (stereo unspecified),·,·,·,69.6
O=C(c1ccc(Br)cc1)c1cc([N+](=O)[O-])ccc1N1CCCCC1,92.0,–,–,–
O=C(Oc1nsnc1N1CCOCC1)N1CCOCC1,–,–,–,76.8
O=C(NC(=S)Nc1ccccc1O)c1ccc(-c2ccc(Cl)cc2)o1,–,–,–,–
CCOc1c(C)cc2[nH]c(CCC(=O)O)nc2c1C,·,·,·,96
CC(C)(C)n1nc2c(c1NC(=O)c1cc3ccccc3o1)CS(=O)(=O)C2,·,·,·,–
CCOc1ccc(C(=O)c2cc([N+](=O)[O-])ccc2Cl)cc1,–,–,–,–
CN1C(=O)S/C(=C\c2ccccc2OCc2ccc(C(=O)O)cc2)C1=O,·,·,·,100.0
COc1ccc(Cn2nnnc2C(c2cccs2)N2CCCCCC2)cc1 (stereo unspecified),–,–,–,–
O=C(/C=C\Nc1cccc(F)c1)c1cccs1,–,–,–,70
Cc1ccsc1C(=O)N1CCC(N2CCC(C(=O)NCC3CCCO3)CC2)CC1 (stereo unspecified),·,·,·,–
COc1cc2c(cc1NC(=O)Nc1ccccc1)oc1ccccc12,–,–,–,100
CCCOc1ccc(NC(=O)C(=O)NCCCn2ccnc2)cc1,·,·,·,77.7
Cc1ccc(Cn2ncc3c(N4CCN(C5CCCC5)CC4)ncnc32)cc1,·,·,·,100
O=C1/C(=C/c2ccccc2)CSc2sccc21,–,–,–,–
SMILES,VCAM1 TNFa inh,HUVEC tox TNFa,cytoskel mod,E-sel TNF inh
CCS(=O)(=O)N1CCC(C(=O)NCCCOC)CC1,–,–,–,·
COc1cc(S(=O)(=O)NCCN2CCOCC2)c(OC)cc1Cl,–,–,–,–
O=C(Nc1ccc2oc(-c3cccnc3)nc2c1)c1ccc([N+](=O)[O-])o1,·,·,·,97
CCOC(=O)Cc1cc(OC)c(OC)cc1Cc1cc(OC)c(OC)cc1CC(=O)OCC,–,–,–,–
COC(=O)CN1C(=S)N(c2ccc(Cl)cc2)C(=O)C1CC(=O)Nc1ccc(F)cc1 (stereo unspecified),·,·,·,–
O=C(c1ccccc1)c1ccc(OCCOCCN2CCN(Cc3ccccc3)CC2)cc1,·,·,·,–
N#CC1=C(N)Oc2c(ccc3ccccc23)C1c1cccs1 (stereo unspecified),80,–,–,–
CN(C)C(=S)NC1CCS(=O)(=O)C1 (stereo unspecified),·,·,·,–
CCc1ccc(NS(=O)(=O)c2cc(OC)ccc2OC)cc1,–,80.8,–,·
CCn1c2ccc(/C(C)=N\O)cc2c2cc(/C(C)=N\O)ccc21,–,–,–,100
CCC(=O)Nc1cccc(-n2nnnc2SCC(=O)c2ccc(C)c(C)c2)c1,·,·,·,–
Cc1ccc2nc3c(cc(C#N)c(=N)n3Cc3cccnc3)c(=O)n2c1,·,·,·,–
Cc1ccc(CNC(=O)Cn2ccc3ccccc3c2=O)o1,–,–,35.8,·
Cc1noc(C)c1CSc1nc2ccccc2[nH]1,–,–,–,–
COCCNC(=O)C(c1cccs1)N(Cc1ccccc1)C(=O)Cn1nnc2ccccc21 (stereo unspecified),–,–,–,–
Cc1ccc(Cn2ncc3c(N4CCN(c5ccc(C)cc5)CC4)ncnc32)cc1,–,–,–,·
CN(Cc1ccccc1)S(=O)(=O)c1ccc(NC(=S)NC(=O)C2CCCC2)cc1,48,–,–,–
Cc1cc(C)c(C#N)c(SCc2nc3ccccc3[nH]2)n1,–,–,34,–
Cc1nnc(SCC(=O)c2ccccc2)n1Cc1ccccc1,·,·,·,–
COc1ccc(-c2cc(C(F)(F)F)nc(S(=O)(=O)CCC(=O)N3CCOCC3)n2)cc1,98,–,–,–
CC(/C=N/NC(=O)CN1CCN(Cc2ccc(Cl)cc2)CC1)=C\c1ccco1,·,·,·,–
O=S(=O)(Nc1ccc(-n2cccc2)cc1)c1ccccc1,39.5,–,–,–
CC1CC(=O)Nc2ccccc2S1(=O)=O (stereo unspecified),·,·,·,84.4
O=C(O)CCC(=O)Nc1ccc(Br)c(Cl)c1,–,–,–,75
CN(CC(=O)Nc1ccc(N2CCOCC2)cc1)Cc1c(O)ccc2ccccc12,·,·,·,–
SMILES,VCAM1 TNFa inh,HUVEC tox TNFa,cytoskel mod,E-sel TNF inh
CO/N=C/C(=N\Nc1ccc(OC)cc1)C(=O)c1ccc(F)cc1,·,·,·,–
COc1ccc(-c2cc(C(=O)OCC(=O)NC(C)C)c3ccccc3n2)cc1,·,·,·,–
O=C(Oc1nsnc1N1CCOCC1)N1CCCCC1,–,–,–,–
COc1ccccc1CNC(=O)c1nn(-c2ccc(C)cc2)c(=O)c2c1c1ccccc1n2C,–,–,–,–
CCOc1ccccc1C1C2CCCCC2(O)CCN1C(=O)c1cccs1 (stereo unspecified),·,·,·,–
COCCCNC(=S)N1CCC(NC(=O)Nc2ccc(C)cc2)CC1,·,·,·,–

# Assay outcomes from PubChem BioAssay.
